# Experimental data: PubChem BioAssay (NCATS)
# Test: qHTS profiling of the MIPE4 collection as inhibitors of Plasmodium falciparum (DD2) proliferation (AID 743345)
# Conditions: P. falciparum Dd2 in erythrocytes, SYBR Green DNA, 72 h; at 28.5 µM (top of the series) unless noted
# Outline: (§1)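 Parasite DNA was quantified by SYBR Green I fluorescence (ex 485, em 535 nm) after overnight lysis in saponin/Triton buffer at room temperature. Cultures at 0.3% parasitemia and 2.5% hematocrit were first exposed to compound for 72 h at 37 C; signals were normalised to artemisinin (0.29 uM) and vehicle wells.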
row,SMILES,"parasite growth remaining, % of DMSO control (lower = more inhibition)"
1,COc1ccccc1OCC(O)COC(N)=O (stereo unspecified),96.9%
2,C1CCC(C(CC2CCCCN2)C2CCCCC2)CC1 (stereo unspecified),7.9%
3,COC(c1ccccc1)(c1ccccc1)[C@H](Oc1nc(C)cc(C)n1)C(=O)O,102%
4,N[C@@H](C(=O)N[C@@H]1C(=O)N2C(C(=O)O)=C(Cl)CS[C@H]12)c1ccccc1,96.8%
5,OCc1ccc(-c2nn(Cc3ccccc3)c3ccccc23)o1,85%
6,CS(=O)(=O)c1ccc([C@@H](O)[C@@H](CO)NC(=O)C(Cl)Cl)cc1,51.5%
7,O=c1oc2c(O)c(O)cc3c(=O)oc4c(O)c(O)cc1c4c23,7.22%
8,NS(=O)(=O)c1cc2c(cc1Cl)NC(C(Cl)Cl)NS2(=O)=O (stereo unspecified),86.3%
9,CCCCCCNC(=O)n1cc(F)c(=O)[nH]c1=O,32%
10,CC(=O)[C@H]1CC[C@H]2[C@@H]3CC=C4C[C@@H](O)CC[C@]4(C)[C@H]3CC[C@]12C,88.9%
11,CCCc1nc(C)c2c(=O)[nH]c(-c3cc(S(=O)(=O)N4CCN(CC)CC4)ccc3OCC)nn12,12.3%
12,COc1c(N2CCNC(C)C2)c(F)cc2c(=O)c(C(=O)O)cn(C3CC3)c12 (stereo unspecified),11.3%
13,CN1CCCC(n2nc(Cc3ccc(Cl)cc3)c3ccccc3c2=O)CC1 (stereo unspecified),14%
14,CCOc1cc(N)c(Cl)cc1C(=O)NCC1CN(Cc2ccc(F)cc2)CCO1 (stereo unspecified),101%
15,Cn1c(=O)c2c(ncn2CC(O)CO)n(C)c1=O (stereo unspecified),88.3%
16,COCCCOc1cc(C[C@@H](C[C@H](N)[C@@H](O)C[C@H](C(=O)NCC(C)(C)C(N)=O)C(C)C)C(C)C)ccc1OC,119%
17,CO[C@@]12[C@H](COC(N)=O)C3=C(C(=O)C(C)=C(N)C3=O)N1C[C@@H]1N[C@@H]12,7.06%
18,CC1=CC(=O)c2ccccc2C1=O,48%

row,SMILES,"parasite growth remaining, % of DMSO control (lower = more inhibition)"
1,COc1cc2nc(N3CCCN(C)CC3)nc(NC3CCN(Cc4ccccc4)CC3)c2cc1OC,6.59%
2,C[C@@H](NCCCc1cccc(C(F)(F)F)c1)c1cccc2ccccc12,18.5%
3,COc1nc(N)nc2c1ncn2[C@@H]1O[C@H](CO)[C@@H](O)[C@@H]1O,85.4%
4,Nc1nc(N)c2nc(CNc3ccc(C(=O)NC(CCC(=O)O)C(=O)O)cc3)cnc2n1 (stereo unspecified),7.65%
5,CCC(=O)O[C@]1(C(=O)CCl)[C@@H](C)C[C@H]2[C@@H]3CCC4=CC(=O)C=C[C@]4(C)[C@@]3(F)[C@@H](O)C[C@@]21C,55.4%
6,CCOC(=O)c1ccc(C#Cc2ccc3c(c2)C(C)(C)CCS3)nc1,83.8%
7,CCN1CCCC1CNC(=O)c1cc(S(N)(=O)=O)ccc1OC (stereo unspecified),90.1%
8,COc1cc2c(Nc3ccc(Br)cc3F)ncnc2cc1OCC1CCN(C)CC1,7.29%
9,CNC(=O)c1cc(Oc2ccc(NC(=O)Nc3ccc(Cl)c(C(F)(F)F)c3)cc2)ccn1,14%
10,CCC(=O)O[C@]1(C(=O)SCF)[C@H](C)C[C@H]2[C@@H]3C[C@H](F)C4=CC(=O)C=C[C@]4(C)[C@@]3(F)[C@@H](O)C[C@@]21C,86.3%
11,C[C@]12C=CC(=O)C=C1CC[C@@H]1[C@@H]2C(=O)C[C@@]2(C)[C@H]1CC[C@]2(O)C(=O)CO,95.7% [at 9.64 µM]
12,COc1ccc(-c2ccc3cc(C(=O)O)ccc3c2)cc1C12CC3CC(CC(C3)C1)C2,98.8%
13,CCn1cc(C(=O)O)c(=O)c2cc(F)c(N3CCNCC3)nc21,56.4%
14,NCCCC(O)(P(=O)(O)O)P(=O)(O)O,107%
15,CCOC(=O)[C@H](CCc1ccccc1)N[C@H]1CS[C@H](c2cccs2)CN(CC(=O)O)C1=O,58.9%
16,Nc1nc(=S)c2[nH]cnc2[nH]1,101%
17,CC(C)(C)NC(=O)[C@H]1CC[C@H]2[C@@H]3CC[C@H]4NC(=O)C=C[C@]4(C)[C@H]3CC[C@]12C,91.7%
18,COc1ccc2cc3[n+](cc2c1OC)CCc1cc2c(cc1-3)OCO2,6.26%

# Test: qHTS profiling of the MIPE4 collection as inhibitors of Plasmodium falciparum (DD2) proliferation (Rep 2) (AID 743346)
# Conditions: P. falciparum Dd2 in erythrocytes, SYBR Green DNA, 72 h; at 28.5 µM (top of the series) unless noted
# Outline: as §1
row,SMILES,"parasite growth, % of control (lower = inhibition)"
1,COc1ccccc1OCC(O)COC(N)=O (stereo unspecified),142%
2,C1CCC(C(CC2CCCCN2)C2CCCCC2)CC1 (stereo unspecified),7.73%
3,OCc1ccc(-c2nn(Cc3ccccc3)c3ccccc23)o1,73.7%
4,CS(=O)(=O)c1ccc([C@@H](O)[C@@H](CO)NC(=O)C(Cl)Cl)cc1,55.8%
5,O=c1oc2c(O)c(O)cc3c(=O)oc4c(O)c(O)cc1c4c23,5.89%
6,NS(=O)(=O)c1cc2c(cc1Cl)NC(C(Cl)Cl)NS2(=O)=O (stereo unspecified),65%
7,CCCCCCNC(=O)n1cc(F)c(=O)[nH]c1=O,30.5%
8,CC(=O)[C@H]1CC[C@H]2[C@@H]3CC=C4C[C@@H](O)CC[C@]4(C)[C@H]3CC[C@]12C,85.3%
9,CCCc1nc(C)c2c(=O)[nH]c(-c3cc(S(=O)(=O)N4CCN(CC)CC4)ccc3OCC)nn12,33.2%
10,CN1CCCC(n2nc(Cc3ccc(Cl)cc3)c3ccccc3c2=O)CC1 (stereo unspecified),7.67%
11,COCCCOc1cc(C[C@@H](C[C@H](N)[C@@H](O)C[C@H](C(=O)NCC(C)(C)C(N)=O)C(C)C)C(C)C)ccc1OC,50.1%
12,CO[C@@]12[C@H](COC(N)=O)C3=C(C(=O)C(C)=C(N)C3=O)N1C[C@@H]1N[C@@H]12,6.98%
13,CC1=CC(=O)c2ccccc2C1=O,10.3%
14,COc1cc2nc(N3CCCN(C)CC3)nc(NC3CCN(Cc4ccccc4)CC3)c2cc1OC,7.33%
15,COc1nc(N)nc2c1ncn2[C@@H]1O[C@H](CO)[C@@H](O)[C@@H]1O,37.8%
16,Nc1nc(N)c2nc(CNc3ccc(C(=O)NC(CCC(=O)O)C(=O)O)cc3)cnc2n1 (stereo unspecified),21%
17,CCN1CCCC1CNC(=O)c1cc(S(N)(=O)=O)ccc1OC (stereo unspecified),41.9%
18,CNC(=O)c1cc(Oc2ccc(NC(=O)Nc3ccc(Cl)c(C(F)(F)F)c3)cc2)ccn1,33%
19,C[C@]12C=CC(=O)C=C1CC[C@@H]1[C@@H]2C(=O)C[C@@]2(C)[C@H]1CC[C@]2(O)C(=O)CO,82.6% [at 9.64 µM]
20,COc1ccc(-c2ccc3cc(C(=O)O)ccc3c2)cc1C12CC3CC(CC(C3)C1)C2,58.3%
21,CCn1cc(C(=O)O)c(=O)c2cc(F)c(N3CCNCC3)nc21,53.9%
22,NCCCC(O)(P(=O)(O)O)P(=O)(O)O,114%
23,Nc1nc(=S)c2[nH]cnc2[nH]1,51.3%
24,CC(C)(C)NC(=O)[C@H]1CC[C@H]2[C@@H]3CC[C@H]4NC(=O)C=C[C@]4(C)[C@H]3CC[C@]12C,53%
25,COc1ccc2cc3[n+](cc2c1OC)CCc1cc2c(cc1-3)OCO2,13.4%
